# Assay results taken from ChEMBL document CHEMBL5606458, “ASAP - ZIKV NS2B-NS3 protease fluorescence single point” (2024).
# The campaign covered roughly 2,700 compounds. About 160 (5.9%) showed an effect of 50% or more. The full list was thinned out, with strong results kept by preference.
# Target: Nonstructural protein 3 (Zika virus) (UniProt A0A024AXB9)
# [1] = PRVABC59, Concentration 15.0 uM, Number of replicates 1.0
# [2] = PRVABC59, Concentration 50.0 uM, Number of replicates 1.0
# Nonstructural protein 3 (Zika virus), sequence (A0A024AXB9 as listed by the source): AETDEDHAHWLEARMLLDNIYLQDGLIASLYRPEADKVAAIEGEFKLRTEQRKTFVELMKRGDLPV
structure (smiles),measurement,setting,value
c1cnc2c(C3CCN(Cc4ccc5[nH]cnc5c4)CC3)c[nH]c2c1,inhibition,"PRVABC59, Concentration 49.5 uM, Number of replicates 2.0, Standard deviation 2.816135776094685 %",1.64%
same,inhibition,"PRVABC59, Concentration 99.01 uM, Number of replicates 2.0, Standard deviation 1.9941147484327908 %",7.38%
same,inhibition,"PRVABC59, Concentration 198.0 uM, Number of replicates 2.0, Standard deviation 0.19707731493778816 %",19.3%
CC(C)(C)c1ccc(S(=O)(=O)N2CCN(C(=O)c3cc(Cl)ccc3NS(=O)(=O)c3ccc(Oc4ccccc4Cl)cc3)CC2)cc1,inhibition,[1],14.3%
COc1ccc(S(=O)(=O)n2nc(OC(=O)c3ccccc3)cc2N)cc1,inhibition,"PRVABC59, Concentration 49.5 uM, Number of replicates 2.0, Standard deviation 0.018531126353269887 %",99.1%
same,inhibition,"PRVABC59, Concentration 99.01 uM, Number of replicates 2.0, Standard deviation 0.03874003445206144 %",99.1%
same,inhibition,"PRVABC59, Concentration 198.0 uM, Number of replicates 2.0, Standard deviation 0.035373681367799316 %",99%
COc1ccc(S(=O)(=O)Nc2ccc(C(=O)O)cc2)cc1,inhibition,"PRVABC59, Concentration 49.5 uM, Number of replicates 2.0, Standard deviation 1.0137935505852833 %",2.03%
same,inhibition,"PRVABC59, Concentration 99.01 uM, Number of replicates 2.0, Standard deviation 1.063246976754026 %",4.7%
same,inhibition,"PRVABC59, Concentration 198.0 uM, Number of replicates 2.0, Standard deviation 1.989546367228998 %",3.61%
COc1ccc(S(=O)(=O)N2CCC(C(=O)Nc3nc4ccccc4s3)CC2)cc1,inhibition,"PRVABC59, Concentration 49.5 uM, Number of replicates 2.0, Standard deviation 3.281212488466362 %",4.02%
same,inhibition,"PRVABC59, Concentration 99.01 uM, Number of replicates 2.0, Standard deviation 0.8753020409515783 %",5.17%
same,inhibition,"PRVABC59, Concentration 198.0 uM, Number of replicates 2.0, Standard deviation 6.6794445217114635 %",7.79%
CN(Cc1cccc(F)c1F)C(=O)c1cc(Cl)ccc1NS(=O)(=O)c1ccc(Oc2ccccc2Cl)cc1,inhibition,[1],31.2%
CC(C)CCN(CCC(C)C)C(=O)c1cc(Cl)ccc1NS(=O)(=O)c1ccc(Oc2ccccc2Cl)cc1,inhibition,[1],18.8%
CS(=O)(=O)c1ccc(O)c(NC(=O)c2cc(Cl)ccc2NS(=O)(=O)c2ccc(Oc3ccccc3Cl)cc2)c1,inhibition,[1],32.3%
COc1nscc1-c1ccccc1C(=O)Nc1cnn(C)c1,inhibition,"PRVABC59, Concentration 49.5 uM, Number of replicates 2.0, Standard deviation 2.0613155081961194 %",-1.46%
same,inhibition,"PRVABC59, Concentration 99.01 uM, Number of replicates 2.0, Standard deviation 1.0972097923679232 %",1.42%
same,inhibition,"PRVABC59, Concentration 198.0 uM, Number of replicates 2.0, Standard deviation 0.19246139208887503 %",3.36%
O=C(Cn1sc2ccccc2c1=O)Nc1cccc(OCc2cn(CC(=O)Nc3ccccc3Oc3ccccc3)nn2)c1,inhibition,"PRVABC59, Concentration 49.5 uM, Number of replicates 2.0, Standard deviation 0.019067908615904634 %",53.7%
same,inhibition,"PRVABC59, Concentration 99.01 uM, Number of replicates 2.0, Standard deviation 0.0558469345004512 %",58.2%
same,inhibition,"PRVABC59, Concentration 198.0 uM, Number of replicates 2.0, Standard deviation 0.30102425600760013 %",69.5%
Cc1nccn1-c1ccc(NC(=O)c2cc(Cl)ccc2NS(=O)(=O)c2ccc(Oc3ccccc3Cl)cc2)cc1,inhibition,[1],43.8%
O=C(NCc1cccc(-n2cccn2)c1)c1cc(Cl)ccc1NS(=O)(=O)c1ccc(Oc2ccccc2Cl)cc1,inhibition,[1],33.4%
O=C(Nc1ccc(-n2cccn2)cc1)c1cc(Cl)ccc1NS(=O)(=O)c1ccc(Oc2ccccc2Cl)cc1,inhibition,[1],71.5%
CCN1CCN(c2ccc(NC(=O)c3cc(Cl)ccc3NS(=O)(=O)c3ccc(Oc4ccccc4Cl)cc3)cc2)CC1,inhibition,[1],17.1%
CCN(CC)S(=O)(=O)c1ccc(NC(=O)c2cc(Cl)ccc2NS(=O)(=O)c2ccc(Oc3ccccc3Cl)cc2)cc1,inhibition,[1],27.6%
O=C(Nc1ccc(-n2ccnc2)cc1)c1cc(Cl)ccc1NS(=O)(=O)c1ccc(Oc2ccccc2Cl)cc1,inhibition,[1],63.6%
COc1ccc([C@@H](C)NC(=O)C2CCN(c3ccc(C=O)cc3)CC2)cc1OC,inhibition,"PRVABC59, Concentration 10.0 uM, Number of replicates 1.0",22.9%
C[C@H](NC(=O)c1cc(Cl)ccc1NS(=O)(=O)c1ccc(Oc2ccccc2Cl)cc1)c1ccccc1C(F)(F)F,inhibition,[1],42.7%
C[C@@H](CC(C)(C)c1ccccc1)NC(=O)c1cc(Cl)ccc1NS(=O)(=O)c1ccc(Oc2ccccc2Cl)cc1,inhibition,[1],18.2%
C[C@H](NC(=O)c1cc(Cl)ccc1NS(=O)(=O)c1ccc(Oc2ccccc2Cl)cc1)c1cccc(C(F)(F)F)c1,inhibition,[1],39.3%
O=C(N[C@H](c1ccccc1)[C@@H](O)c1ccccc1)c1cc(Cl)ccc1NS(=O)(=O)c1ccc(Oc2ccccc2Cl)cc1,inhibition,[1],45.7%
CC(C)(C)[C@H](NC(=O)c1cc(Cl)ccc1NS(=O)(=O)c1ccc(Oc2ccccc2Cl)cc1)c1ccccc1,inhibition,[1],57.8%
O=C(N[C@H](c1ccccc1)C(F)(F)F)c1cc(Cl)ccc1NS(=O)(=O)c1ccc(Oc2ccccc2Cl)cc1,inhibition,[1],60.6%
Cc1cnccc1NC(=O)c1cccc(-n2cnnn2)c1,inhibition,"PRVABC59, Concentration 49.5 uM, Number of replicates 2.0, Standard deviation 4.148081450793093 %",-4.56%
same,inhibition,"PRVABC59, Concentration 99.01 uM, Number of replicates 2.0, Standard deviation 2.8220872377424997 %",-2.1%
same,inhibition,"PRVABC59, Concentration 198.0 uM, Number of replicates 2.0, Standard deviation 5.644174285824181 %",-3.31%
O=Cc1ccc(N2CCC(C(=O)Nc3ccc(F)cc3Br)CC2)cc1,inhibition,[2],20.8%
CCN(CCOc1ccccc1C)C(=O)C1CCN(c2ccc(C=O)cc2)CC1,inhibition,[2],25.1%
O=C(c1cc(Cl)ccc1NS(=O)(=O)c1ccc(Oc2ccccc2Cl)cc1)N1CCCN(c2ccc(C(F)(F)F)cn2)CC1,inhibition,[1],30%
CCN1CCOC[C@H]1C(=O)Nc1cc(Cl)cc(C(=O)NC(C)(C)CO)c1,inhibition,"PRVABC59, Concentration 49.5 uM, Number of replicates 2.0, Standard deviation 1.425535849610213 %",-1.8%
same,inhibition,"PRVABC59, Concentration 99.01 uM, Number of replicates 2.0, Standard deviation 1.345541763339264 %",-2.76%
same,inhibition,"PRVABC59, Concentration 198.0 uM, Number of replicates 2.0, Standard deviation 3.0049064318797343 %",-3.73%
